Data as given in PubChem BioAssay (EPA / NIEHS).
Records with an inconclusive call do not appear. Calls of active or inactive are those of the source. How the source made its calls: active means hit-call score of the fitted dose curve at least 0.9, where 1 is the maximum; inconclusive means response in the unintended direction; inactive means score below 0.9.

test: ACEA_ER_80hr: ACEA Biosciences xCELLigence Real-Time Cell Analysis on Estrogen Receptor Agonism for Proliferation (AID 2282667); conditions: T47D proliferation, impedance (xCELLigence), 80 h
In short: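 Real-time electrical impedance tracked growth of the human breast line T47D, with the 80 h post-dosing value used. Dosing spanned eight 1:4 steps down from a 100 uM final top concentration, run in duplicate.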

Compound	outcome	AC50
CCC(C)(C)c1cc(O)c(C(C)(C)CC)cc1O	inactive	
NS(=O)(=O)c1cc(C(=O)O)c(NCc2ccco2)cc1Cl	inactive	
CC(=O)c1ccc(O)cc1	inactive	
CCCCCCCCSCc1cc(C)c(O)c(CSCCCCCCCC)c1	inactive	
CCCCCCCCCCCCCCCCCC(=O)OCCCCCCCCCCCCCC(C)C	inactive	
O=C1CCCCCCCCCCCC(=O)OCCO1	inactive	
CC(=N[Si](C)(C)C)O[Si](C)(C)C		0.0603 µM (active)
CC(C)(O)CCc1ccccc1	inactive	
[Na+]	inactive	
NC(N)=NC(N)=NCCc1ccccc1	inactive	
COc1ccccc1NC(=O)CC(C)=O		10.3 µM (active)
CC(C)(O)C(=O)c1ccc(OCCO)cc1	inactive	
CCC=C(C)C=O	inactive	
CCCCCCC(O)CCOC(C)=O (configuration not stated)	inactive	
C=C1CC[C@H]2O[C@]2(C)CC[C@@H]2[C@@H]1CC2(C)C	inactive	
CC12CCC(C1)C(C)(C)C2O (configuration not stated)	inactive	
CC(=O)N(C)C	inactive	
CC(=O)OC(C)(C)C1CC=C(C)CC1 (configuration not stated)	inactive	
C=CCOCC(O)CO (configuration not stated)		0.0285 µM (active)

Compound	outcome	AC50
CCCCCC1C(=O)CCC1CC(=O)OC (configuration not stated)		50 µM (active)
CCCCCCCCCCCCOC(C)=O	inactive	
CCOC(=O)CC1(C)OCC(C)O1 (configuration not stated)	inactive	
[Cu+]	inactive	
CCCC1CCC(=O)CC1	inactive	
C=C(F)C(=O)OC(C(F)(F)F)C(F)(F)F	inactive	
CC(=O)c1ccc(C)cc1	inactive	
CCCCCCCCCCCCCC(=O)OCC	inactive	
ClCCOCCOCCCl	inactive	
O=C(O)c1cc(C(=O)O)c(C(=O)O)cc1C(=O)O	inactive	
CC(C)(C)c1cc(CCC(=O)OCCSCCOC(=O)CCc2cc(C(C)(C)C)c(O)c(C(C)(C)C)c2)cc(C(C)(C)C)c1O	inactive	
OC[C@@H](O)[C@H](O)[C@@H](O)[C@@H](O)CO	inactive	
CCO[Si](CCC#N)(OCC)OCC	inactive	
CCCCCCCCOC(=O)c1ccc(O)cc1		0.521 µM (active)
CCC(=O)OCC=Cc1ccccc1		10.5 µM (active)
O=C(O)C(F)(F)C(F)(F)C(F)(F)C(F)(F)C(F)(F)C(F)(F)C(F)(F)C(F)F		14.6 µM (active)
CC(C)(CO)CO	inactive	
N[C@@H](CCC(=O)O)C(=O)O	inactive	
